Results on 25 compounds are retold here after PubChem BioAssay.

The structures appear in SMILES notation.

The nature of the assay: binders from COS7 lysate, DM2A8 probe, primary screen, torsin A project, cell lysate, small-molecule microarray, fluorescence 635/667 (AID 1065). To be noted: higher = more signal, COS7 lysate expressing mutant human TOR1A.
In the case of `COc1ccc(C(O)C2C=CC3C(=O)N(c4ccccc4)C(=O)C3N2Nc2ccccc2F)cc1` (stereo not given), the composite z-score is 0.67. On to `COCCOC(=O)N1C(=O)[C@@]2(c3cc(C#CCC(C(=O)OC)C(=O)OC)ccc31)[C@H](c1ccc(O)cc1)N1[C@H](c3ccccc3)[C@H](c3ccccc3)OC(=O)[C@H]1[C@@H]2C(=O)NC[C@H](O)c1ccccc1`, for which the composite z-score was 0.63. The value for `COCC(=C=CC[C@H](O)c1cccc(OCCO)c1)C[C@H](O)COCc1ccccc1` was 0.823; that for `C=C(C)[C@@H]1CC=C(C(O)C2C=CC3C(=O)N(c4ccccc4)C(=O)C3N2Nc2ccc(C#N)cc2)CC1` (stereo not given in full) was -0.278. In turn, `COc1ccc(NC(=O)O[C@H]2[C@@H]3OC(=O)[C@H](Cc4cccc(Br)c4)C/C=C/C[C@@H](Cc4cccc(Br)c4)C(=O)O[C@H]3[C@@H](OC)O[C@@H]2CO)cc1` gave a composite z-score of 1.4. `C=C(/C(=C/C[C@H](OC(=O)c1ccncc1)c1cccc(OCCO)c1)c1cnc2ccccc2c1)C(C)C` displayed a composite z-score of 0.857.

Compound `CS(=O)(=O)CCOC(=O)C1=CC(CCCO)=CC(C2CC2)N(Cc2cccc(OC(F)(F)F)c2)C=C1C(=O)OCCS(C)(=O)=O` (stereo not given) registered a composite z-score of 0.314. The value for `NC(=O)[C@H]1[C@@H]2C(=O)O[C@@H](c3ccccc3)[C@@H](c3ccccc3)N2[C@@H](c2ccc(O)cc2)[C@]12C(=O)Nc1ccc(C#CC3=CCCCC3)cc12` was 0.813. The value for `[N-]=[N+]=NCc1ccccc1[C@@H]1OC(c2ccc(OCCCO)cc2)=N[C@]1(Cc1ccccc1)C(=O)NCCN1CCOCC1` was 0.0026. As for `COc1cc(C(O)C2C=CC3C(=O)N(Cc4ccccc4)C(=O)C3N2n2cnnc2)cc(OC)c1OC` (stereo not given), the composite z-score was found to be 0.606. The value for `C=CCN1C(=O)[C@@]2(O[C@@H](CCO)[C@H]([Si](C)(C)c3ccc(OC)cc3)[C@H]2C)c2cc(N3CCOC3=O)ccc21` was 0.0241; that for `CC(C)[C@H]1NC(=O)[C@@]23C(=O)N[C@@H](Cc4ccccc4)C2[C@H](C)[C@@]2(C)O[C@H]2C3/C=C/C/C=C\CNC(=O)[C@H](Cc2ccccc2)NC1=O` (stereo not given in full) was 0.425. `O=C1C2C=CC(C(O)c3ccco3)N(Nc3ccccc3)C2C(=O)N1c1ccccc1` (stereo not given): the composite z-score was -0.79. The value for `CC(C)C[C@@H]1NC(=O)[C@@]23C(=O)N[C@@H](Cc4ccccc4)C2[C@H](C)[C@@]2(C)O[C@H]2C3/C=C/C/C=C\CNC(=O)[C@@H](C)NC1=O` (stereo not given in full) was 0.183. For the compound `CCN(CC)c1ccc(N2CC=CC34O[C@@H]5/C=C\CCC(C)OC(=O)C5[C@H]3C(=O)N(C(C)CO)[C@@H]4C2=O)cc1` (stereo not given in full), the composite z-score was -0.362. `CO[C@H]1O[C@H](CO)[C@@H](OC(=O)c2ccc(Br)cc2)[C@@H]2OC(=O)[C@H](Cc3ccccc3)C/C=C/C[C@@H](Cc3ccccc3)C(=O)O[C@@H]12`: the composite z-score is 0.418. As to `CC(C)C(CO)N1C(=O)[C@@H]2[C@H]3C(=O)OCC=C[C@H]3OC23C=CCN(C(C)(C)C)C(=O)[C@@H]13` (stereo not given in full), the composite z-score was -0.141. The value for `[N-]=[N+]=Nc1ccccc1C[C@]1(C(=O)O)N=C(c2ccc(OCCCO)cc2)O[C@H]1c1ccccc1N=[N+]=[N-]` was 0.618. In the case of `C=C(/C(=C/C[C@@H](OC(=O)c1ccncc1)c1cccc(OCCO)c1)c1cnc2ccccc2c1)C(C)C`, the composite z-score is 0.375. `CCCNC(=O)[C@@]1(Sc2ccc(C)cc2)CC(=O)N(C(C)C)[C@@H]1c1ccc(CO)cc1I` yielded a composite z-score of 0.0023. The value for `C=CCNC(=O)[C@@H]1[C@H]2C(=O)O[C@H](c3ccccc3)[C@H](c3ccccc3)N2[C@H](c2ccc(OCCO)cc2)[C@@]12C(=O)N(C(=O)OCCOC)c1ccc(C#CCCO)cc12` was -0.28; that for `CCCCCCCCCCC(O)C1C=CC2C(=O)N(c3ccccc3)C(=O)C2N1Nc1ccccc1F` (stereo not given) was -0.165.

In turn, `COC(=O)C1N=C(c2ccc(OCCCO)cc2)N(c2ccccc2)O1` (stereo not given) registered a composite z-score of 0.148. `COC(=O)[C@@]1(Cc2ccc(F)cc2)[C@H]2c3cc(C(=O)N4CCCC4)n(C)c3C[C@H]2CN1C(=O)c1ccccc1` showed a composite z-score of 0.155.

With `O=C1C2C=CC(C(O)C=Cc3ccc([N+](=O)[O-])cc3)N(Nc3ccccc3)C2C(=O)N1c1ccccc1` (stereo not given), the composite z-score is -0.0552.
